Bioassay records deposited in PubChem BioAssay by several laboratories.
This is a sample that favours compounds with a hit; in the whole collection about 3.5% have one here.
Autofluor counter: flagged as autofluorescent in microsphere protease counterscreen. compound autofluorescence counterscreen, microsphere flow cytometry; hits give high values. fluorescence intensity (concentration not given with the values). 3.1% of 360,000 active; in the data active = fluorescence intensity above about 16000; inconclusive = no clear call, values can overlap the other calls
BoNT-A LC inh2: blocks Botulinum neurotoxin A light chain protease. multiplex microsphere protease substrate cleavage, flow cytometry. inhibition, % at 10 µM. 0.17% of 360,000 active. AID 588499; note: plate controls were buffer without enzyme for full effect and enzyme alone for no effect
Anthrax LF inh2: blocks Bacillus anthracis lethal factor protease; P15917; multiplex microsphere protease cleavage assay, LF; inhibition, % at 10 µM; 0.12% of 360,000 active; AID 588501; note: plate controls were buffer without enzyme for full effect and enzyme alone for no effect
Target sequence (P15917 whole entry, looked up): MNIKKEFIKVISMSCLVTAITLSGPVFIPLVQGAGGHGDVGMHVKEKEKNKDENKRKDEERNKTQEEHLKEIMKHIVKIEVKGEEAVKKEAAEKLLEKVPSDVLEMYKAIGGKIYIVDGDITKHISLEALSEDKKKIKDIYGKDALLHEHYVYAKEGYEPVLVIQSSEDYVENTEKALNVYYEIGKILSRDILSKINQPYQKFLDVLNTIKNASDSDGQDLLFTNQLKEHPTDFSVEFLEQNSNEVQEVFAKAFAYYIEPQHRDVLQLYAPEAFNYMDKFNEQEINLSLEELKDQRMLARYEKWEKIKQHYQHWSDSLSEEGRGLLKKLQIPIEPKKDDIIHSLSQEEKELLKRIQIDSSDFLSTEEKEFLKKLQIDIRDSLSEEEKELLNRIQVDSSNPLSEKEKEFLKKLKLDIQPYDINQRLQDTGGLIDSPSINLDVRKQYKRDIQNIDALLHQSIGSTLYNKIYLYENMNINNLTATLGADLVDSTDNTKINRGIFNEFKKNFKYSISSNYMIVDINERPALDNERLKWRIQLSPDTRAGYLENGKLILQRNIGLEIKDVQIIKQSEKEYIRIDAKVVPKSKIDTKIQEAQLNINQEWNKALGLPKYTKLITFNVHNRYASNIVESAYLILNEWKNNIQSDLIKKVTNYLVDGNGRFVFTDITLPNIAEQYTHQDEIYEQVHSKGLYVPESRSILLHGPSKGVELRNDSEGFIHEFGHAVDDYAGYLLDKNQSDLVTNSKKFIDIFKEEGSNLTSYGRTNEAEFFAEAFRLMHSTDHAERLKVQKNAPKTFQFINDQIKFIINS
BoNT F protease: inhibitors of Botulinum neurotoxin F light chain protease; 0.22% of 360,000 active; inhibition, % at 10 µM; Multiplex microsphere protease cleavage assay, flow cytometry; in the data active = inhibition above about 35%, passing the limit was not always enough; inconclusive = no clear call, values can overlap the other calls; note: plate controls were buffer without enzyme for full effect and enzyme alone for no effect
BJeLR viability: BJeLR cell viability loss; AID 1554; 0.17% of 300,000 active; BJeLR (HRASV12) viability, CellTiter-Glo ATP luminescence, 48 h; inhibition, % (test concentration not listed); in the data active = inhibition above about 50%; inconclusive = no clear call, values can overlap the other calls
An asterisk follows results filed as active; ? = inconclusive; . = no result shown. Cut-off read from the data, not from the text of the source, unless noted: active = inhibition above about 30%; inconclusive = no clear call, values can overlap the other calls; inactive = below that.

SMILES | Autofluor counter | BoNT-A LC inh2 | Anthrax LF inh2 | BoNT F protease | BJeLR viability
CC(C)(C)Cc1c(-c2ccccc2)nc2ccc(Cl)cn12 | 4670 | -0.1 | 1.0 | -6.8 | .
O=C(CSc1nnc(SCc2cccc3ccccc23)s1)c1ccc2c(c1)OCO2 | 19293* | 5.6 | 0.4 | 3.0 | .
CC1(C(=O)NS(=O)(=O)c2ccccc2)CCN1C(=O)c1ccc(C2CCCCC2)cc1 (stereo unspecified) | 2851 | -0.1 | 0.8 | 3.1 | .
O=C(NCc1ccco1)c1ccc2c(c1)N(Cc1ccccc1)C(=O)CS2 | 25027* | -5.6 | -1.7 | -8.6 | -3.1
O=S(=O)(NCCc1ccncc1)c1ccc(Br)cc1 | 22923* | 1.2 | 0.5 | 3.5 | -4.5
COc1cc(-c2noc(CCCC(=O)NC3CCCCC3)n2)cc(OC)c1OC | 17180* | ? | -2.3 | -2.9 | 2.7
O=C(NNC1=NCCCCC1)c1ccccc1 | 22558* | 1.5 | -0.4 | 1.8 | -12.7
Cc1ccc(Cl)c(OCCCCN(C)Cc2ccccc2)c1 | 22668* | ? | -2.9 | -3.1 | 2.2
CC1=C(C(=O)OCC(C)C)C(c2ccsc2)NC(=O)N1 (stereo unspecified) | 16729* | -0.2 | -4.8 | -3.3 | -6.9
CCOC(=O)CSc1nnc(NC(=O)c2cccc(S(=O)(=O)N3CCCCCC3)c2)s1 | 24044* | -0.4 | -1.0 | 0.5 | -6.2
CCOC(=O)N1CCN(S(=O)(=O)N2CCCC(C(=O)NCc3ccccc3OCC)C2)CC1 (stereo unspecified) | 2917 | 0.6 | -3.2 | 7.5 | .
Cc1ccc(C2CN(C)C3(C(=O)Nc4ccccc43)C23COc2ccccc2C3=O)cc1 (stereo unspecified) | 4429 | -0.4 | -3.3 | -2.0 | 1.9
CC(=O)N1CCN(C(=O)CNC(=O)c2ccc(C)s2)CC1 | 4384 | -1.6 | 1.1 | 6.9 | .
CCOC(=O)CC1(c2ccccc2)CCOC(C)(C)C1 (stereo unspecified) | 7129 | -1.3 | -7.3 | -5.4 | 8.5
Cc1ccc(OCCCCn2ccnc2)c(Cl)c1 | 19999* | 7.1 | -14.7 | 7.9 | 11.2
COc1ccc(CN2CCC2(C)C(=O)NCCc2c[nH]c3ccccc23)c2ccccc12 (stereo unspecified) | 4001 | -0.5 | 3.2 | -3.5 | .
CCCC(=O)Nc1ccc2oc(-c3ccc(OC)c(Br)c3)nc2c1 | 21634* | 2.9 | -5.7 | 3.3 | 0.5
NC(COCc1ccccc1)c1csc(Nc2ccc(C(=O)NCCO)cc2)n1 (stereo unspecified) | 3138 | -0.2 | 3.1 | -8.6 | .
CCOC(=O)CNc1nc(C(C)(C)C)nc2c1nnn2Cc1ccccc1Cl | 23473* | -1.4 | -2.2 | -2.2 | 0.1
COc1cccc(C2=NO[C@@H]3C(=O)N(Cc4ccccc4)C(=O)[C@H]23)c1OC | 8668 | -0.4 | -6.1 | -8.0 | -6.9
CCOC(=O)CSc1nc2c(sc(=S)n2-c2ccccc2OC)c(=O)n1Cc1ccco1 | 16526* | -0.9 | -3.4 | -5.0 | -3.8
O=C(NCc1cccc(Cl)c1)C1Cc2c(-c3ccccc3)ccnc2O1 (stereo unspecified) | 3693 | 0.4 | 3.1 | 0.4 | .
CCc1ccc(C2=CC(c3cc(Br)ccc3F)n3ncnc3N2)cc1 (stereo unspecified) | 8197 | 0.2 | -0.2 | -1.0 | .
COc1cccc(-c2ccc(=O)n(CC(=O)NCCN3CCOCC3)n2)c1 | 25197* | -4.8 | -1.8 | -7.5 | 7.8
COc1ccc(C(C)(C)C)cc1NC(=O)c1ccoc1C | 21536* | 0.7 | -9.2 | -0.6 | -7.2
SMILES | Autofluor counter | BoNT-A LC inh2 | Anthrax LF inh2 | BoNT F protease | BJeLR viability
Cc1cc(C)c2c(CN3CCCCC3)cc(=O)oc2c1 | 4874 | 0.0 | -5.1 | ? | 8.8
COc1ccc(-c2c(C#N)c(N)nc3c2CCCC3)cc1OC | 16197* | 0.0 | -0.9 | 0.8 | -0.4
CCCOc1ccc(NC(=O)CC2C(=O)N(CC)C(=S)N2Cc2cccs2)cc1 (stereo unspecified) | 21389* | -3.7 | -3.7 | -7.8 | -8.4
COC(=O)c1ccc(CNS(=O)(=O)c2ccc3ccccc3c2)cc1 | 3934 | 0.0 | 13.2 | -5.8 | 3.7
CCCCn1nnnc1C(c1cccc2ccccc12)N1CCN(C/C=C/c2ccccc2)CC1 (stereo unspecified) | 5843 | -0.3 | -5.7 | -5.9 | .
CCCN1Cc2cccc(C(=O)Nc3cc(OC)cc(OC)c3)c2C1=O | 22619* | 1.0 | -7.8 | 1.7 | -9.4
CC(C)Oc1cccc(C(=O)O)c1 | 18055* | ? | -5.6 | 7.6 | 1.8
C/C(=N\NC(=O)c1ccc(OC2CCCC2)cc1)c1ccc(O)cc1 | 5807 | -0.2 | -4.8 | -8.1 | -2.9
CC1(C(=O)Nc2cccc3cccnc23)CCN1Cc1ccccc1OC(F)F (stereo unspecified) | 3795 | -0.2 | -5.2 | 1.2 | .
COC(=O)c1c(C(=O)OC)c(-c2ccc(Cl)c(Cl)c2)n2c1CCC2 | 10365 | -0.3 | -6.3 | 0.6 | 9.9
COCCN(C(=O)COC(=O)c1ccc(Cl)s1)c1c(N)n(Cc2ccccc2)c(=O)[nH]c1=O | ? | -0.8 | -3.3 | -11.2 | -1.8
Cc1ccc2nc(C3CCN(CC(=O)N4CCCCCC4)CC3)[nH]c2c1 | 23345* | 0.4 | 4.1 | -0.3 | -2.5
NCCCCCc1nnc(SCc2ccc(Cl)cc2Cl)o1 | ? | ? | ? | ? | 3.3
CC(C)(C)NC(=O)CN(C(=O)CS(=O)CC(=O)Nc1ccc(F)cc1)c1ccccc1F (stereo unspecified) | 4501 | 1.3 | -4.3 | -1.0 | -4.4
Cn1c(-c2ccc3c(c2)OCO3)cnc1NCc1ccccc1Cl | 4272 | -0.3 | -1.9 | -0.3 | -1.8
COc1cc(C(=O)N2CCC(NC(=O)C(Cc3ccc(C)cc3)NC(C)=O)CC2)cc(OC)c1OC (stereo unspecified) | 22816* | -0.5 | -3.8 | -1.2 | -12.3
O=C1C(Cl)=C(NCC2CCCO2)C(=O)N1CCc1ccccc1 (stereo unspecified) | 7719 | 0.4 | -0.5 | -2.9 | -1.0
CCN(CCCNC(=O)COc1cc(=O)n(CC)c2ccccc12)c1ccccc1 | 19587* | ? | -2.9 | -1.2 | 0.3
CCn1c2ccccc2c2cc(NC(=O)CSc3nnc(-c4ccccc4OC)n3N)ccc21 | 17821* | ? | 0.3 | -9.4 | -2.8
Cc1cc(C(=O)NCC(c2ccco2)N(C)C)no1 (stereo unspecified) | 19860* | 1.9 | -3.8 | 1.2 | -2.6
CCC(OC(=O)CCc1nc2ccccc2[nH]c1=O)C(=O)c1ccccc1 (stereo unspecified) | 17407* | -2.7 | -4.0 | -7.8 | 3.7
Cc1ccc(C)c(-n2c(N)c(C(N)=O)sc2=S)c1 | 3822 | -0.3 | 1.7 | 2.5 | -4.4
CCOC(=O)C(NC(=O)c1ccccc1)(Nc1nnc(C)s1)C(F)(F)F (stereo unspecified) | 3166 | -1.7 | -2.9 | -17.3 | 2.4
CCOc1ccc(NC(=O)CSc2nc3ccccc3c(=O)n2CCNC(C)=O)cc1 | 20012* | 1.7 | -1.0 | 2.2 | -13.2
COc1cccc(-n2c(C)c3c(OC)cccc(=O)c3c2C)c1 | 3614 | -0.2 | -2.3 | -10.1 | 3.7
SMILES | Autofluor counter | BoNT-A LC inh2 | Anthrax LF inh2 | BoNT F protease | BJeLR viability
O=c1[nH][nH]c(-c2ccccc2)c1C=Nc1ccc(OC(F)(F)F)cc1 | 2109 | -0.2 | -2.3 | 1.5 | 6.9
CC(=O)COC(=O)CCc1nc2ccccc2[nH]c1=O | 6760 | -1.5 | -7.6 | -15.9 | 3.3
c1ccc2c(c1)nnn2-c1ncnc2sc3c(c12)CCCC3 | 23314* | -1.9 | -0.4 | -3.4 | 15.5
O=C(Nc1cccc(C(F)(F)F)c1)c1ccco1 | 23988* | -3.1 | -3.5 | -3.9 | 4.4
CC1=C(C(=O)Nc2ccccc2C)C(c2ccc(C)o2)NC(=S)N1 (stereo unspecified) | 2137 | -1.2 | 1.9 | -0.2 | 1.3
C(=NC12CN3CN(CN(C3)C1)C2)c1cccnc1 | 2993 | 1.1 | -0.7 | -2.9 | -4.0
COc1ccc(NC(=O)C2(C)Cc3c(-c4ccc(N(C)C)cc4)ccnc3O2)cn1 (stereo unspecified) | 2808 | -0.2 | -0.2 | -12.8 | .
CCC1Oc2ccc(C)cc2N(CC(=O)NCCCN2CCCCC2CC)C1=O (stereo unspecified) | 24712* | -4.2 | -3.6 | -6.3 | 1.2
O=C(O)CSc1ncnc2nc[nH]c12 | 20292* | 0.5 | -0.4 | -0.2 | .
